LANA-H2B inh: blockers of LANA interaction with H2A/H2B – biochemical, FP readout, HTS, primary screen; 0.6% of 320,000 active; AID 2629, 2010; inhibition, % (test concentration not listed); cell-free LANA-H2A/H2B peptide, fluorescence polarization; in the data active = inhibition mostly above about 10%, no sharp cut-off; inactive = mostly below about 6.7%
C-LANA FP: inhibitors of KSHV C-LANA binding to DNA, primary screen, biochemical, fluorescence polarization, FAM-LBS DNA, MBP-C-LANA, single point | 0.078% of 340,000 active | AID 504423, 2011 | Kaposi's sarcoma herpesvirus LANA C-terminal domain (residues 932-1162) DNA binding | inhibition, % at 9 µM;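 active = highest replicate inhibition at or above 60% at 9 µM, even if other replicates fall short; inactive = all replicates below 60% inhibition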;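 also: 0% = neutral control wells and 100% = 4 µM acridine orange control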
Keap1 Nrf2 FP: Keap1-Nrf2 protein-protein interaction inhibitors, primary screen, biochemical, fluorescence polarization, single point | Kelch-like ECH-associated protein 1 (Homo sapiens), Q14145 | Keap1 Kelch-Nrf2 peptide fluorescence polarization, 1536-well | inhibition, % at 9.4 µM | 0.15% of 340,000 active | AID 504523, 2011; in the data active = inhibition above about 12%;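 also: human Keap1 Kelch domain with fluorescein labeled Nrf2 9mer peptide probe; 0% = neutral control wells and 100% = peptide positive control; higher means more block of Keap1 binding to Nrf2 peptide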
Target sequence (Q14145 whole entry, looked up, the tested form may be a part): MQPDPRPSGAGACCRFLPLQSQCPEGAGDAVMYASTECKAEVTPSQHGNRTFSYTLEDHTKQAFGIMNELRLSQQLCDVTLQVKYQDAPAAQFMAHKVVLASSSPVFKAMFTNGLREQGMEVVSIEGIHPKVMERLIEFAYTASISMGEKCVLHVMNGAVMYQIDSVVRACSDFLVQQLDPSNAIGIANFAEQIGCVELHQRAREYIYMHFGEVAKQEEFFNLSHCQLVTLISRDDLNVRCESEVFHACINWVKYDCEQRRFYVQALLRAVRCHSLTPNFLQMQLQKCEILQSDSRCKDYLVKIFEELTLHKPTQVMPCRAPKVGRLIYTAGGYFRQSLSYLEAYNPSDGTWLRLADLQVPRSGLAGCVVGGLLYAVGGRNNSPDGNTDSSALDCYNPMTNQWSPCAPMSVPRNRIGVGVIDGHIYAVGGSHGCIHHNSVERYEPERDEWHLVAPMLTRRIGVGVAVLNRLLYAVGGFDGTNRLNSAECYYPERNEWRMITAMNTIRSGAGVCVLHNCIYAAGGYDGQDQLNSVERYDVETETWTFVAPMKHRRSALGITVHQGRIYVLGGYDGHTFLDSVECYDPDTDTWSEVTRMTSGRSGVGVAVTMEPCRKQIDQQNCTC
Cardiac RTF inh: cardiac RTF calcium sensitivity inhibitors, primary screen, biochemical, IANBD-TnC fluorescence, EC70 calcium; Troponin I, cardiac muscle (Homo sapiens) + Troponin T, cardiac muscle (Homo sapiens) + …; IANBD-labeled cardiac RTF, Ca2+ fluorescence; inhibition, % at 7.15 µM; 0.12% of 340,000 active; AID 493244, 2011;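 active = inhibition above the mean inhibition of all tested compounds plus 3 SD, cut at about 17% in these data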;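 also: assay run at fixed EC70 calcium of 1.6 mM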
RTF Ca sens act: cardiac RTF calcium sensitivity activators, primary screen, biochemical, IANBD-TnC fluorescence, EC20 calcium | AID 493008, 2010 | IANBD-labeled TnC RTF fluorescence at EC20 calcium; 0% EC20 calcium, 100% full calcium | activation, % at 7.2 µM | 0.24% of 340,000 active | Troponin I, cardiac muscle (Homo sapiens) + Troponin T, cardiac muscle (Homo sapiens) + …;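 active = activation above the mean over all tested compounds plus 3 SD, cut at about 30% in these data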;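 also: rise in fluorescence read as greater calcium sensitivity of cardiac thin filaments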
Keap1 TSA: Keap1 Kelch domain binders by thermal stabilisation, dose response, biophysical, thermal shift, RT-PCR instrument, cherry-pick; delta Tm; hits give high values; 8% of 400 active; shares compounds with Keap1 Nrf2 FP; max delta Tm, degrees C; in the data active = max delta Tm above about 0.48 degrees C
Sypro dye melt: Sypro Orange dye melt without protein, dose response, artefact control for Keap1-Nrf2 interaction inhibitor project, biochemical, thermal shift counterscreen, cherry-pick; 140 tested, under 10 active; Sypro Orange dye-only thermal melt, no protein, delta Tm; top dose 26 µM; shares compounds with Keap1 Nrf2 FP; delta Tm, degrees C (no concentration beside the values); AID 651858, 2012;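 active = at highest dose tested, delta Tm positive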
* = called active by the depositor; i = inactive; nt = no result given; + = active, no number. Sampled rows, rich in hits. Any-hit rate of the full collection: about 0.98%.

SMILES	LANA-H2B inh	C-LANA FP	Keap1 Nrf2 FP	Cardiac RTF inh	RTF Ca sens act	Keap1 TSA	others
CCOC(=O)c1c(C)[nH]c(C(=O)COC(=O)c2cccnc2Cl)c1C	-3	11	25*	-3	-1	-0.07	Sypro dye melt=-27
CC1(C)CC(=O)c2sc(NC(=O)c3ccccc3)nc2C1	2	nt	nt	nt	nt	nt
Cc1nc(S/C(=C/c2ccc(-c3cc(Cl)ccc3C)o2)C(=O)O)n[nH]1	-7	3	-2	-13	-1	nt
Oc1cc(NCCN2CCOCC2)cc2cccnc12	3	11	18*	-10	0	-0.12
O=C1c2ccccc2-c2onc3ccc(Oc4ccccc4)c1c23	0	11	56*	-56	31*	-0.07	Sypro dye melt=-30
COc1ccccc1NS(=O)(=O)c1cc(N=N/C(C(=O)Nc2ccc(Cl)cc2)=C(/C)O)ccc1C	-2	-1	-3	-5	7	nt
O=C(Nc1ccc(F)cc1F)C1CCN(S(=O)(=O)c2cccnc2)CC1	1	0	-4	-6	2	nt
CCCC(=O)Nc1sc(Cc2ccccc2)c(C)c1C(N)=O	0	-1	-3	1	2	nt
CCCNC(=O)C(Cc1ccc(I)cc1)NC(=O)c1ccc(C#N)cc1 (stereo not given)	0	1	2	-4	12	nt
CCOc1ccc(NC(=O)COC(=O)CCN2C(=O)C3CC=CCC3C2=O)cc1OCC (stereo not given)	40*	22	45*	-13	17	0.15
O=C(O)c1ccc(N=Nc2c(O)[nH]c3ccc(Br)cc23)cc1	4	1	-5	0	-3	nt
Clc1ccc(-c2nnc3sc(-c4ccc(Br)o4)nn23)c(Cl)c1	-6	2	-1	-1	1	nt
COC(=O)c1ccccc1NC1=C/C(=N\S(=O)(=O)c2ccc(C(=O)O)cc2)c2ccccc2C1=O	13	10	14*	-12	-3	1.4*	Sypro dye melt=8.1*
Cc1oc2cc(O)ccc2c(=O)c1-c1nncn1-c1ccccc1	9	49	25*	-32	13	0.11	Sypro dye melt=-22
CCCCN(C)CC(O)Cn1cc(/C=C/C(=O)c2ccc(OCC)cc2)c2ccccc21 (stereo not given)	-6	nt	nt	nt	nt	nt
CCOc1ccc(NS(=O)(=O)c2ccc(N)cc2)cc1	1	1	-4	-16	-6	nt
Oc1ccc(N=Cc2ccc(O)c(O)c2)cc1	-2	1	-1	-8	-2	nt
O=C1c2cccc3cccc(c23)C(=O)N1c1ccc(O)cc1	-1	-1	2	-4	8	nt
COCCCNC(=O)c1ccc2c3c(onc13)-c1ccccc1C2=O	11	18	79*	-5	6	-0.19
CN(C1CCCCC1)S(=O)(=O)CCNC(=O)c1ccccc1	-3	1	-1	-13	1	nt
N#CC1=C(N)SC(N)=C(C#N)C1c1ccnc2ccccc12	5	-6	-40	-18	6	nt
CC(=O)N1CC=C2C(C#N)=C(N)C(C#N)(C#N)[C@H](c3ccoc3)[C@H]2C1	-1	13	-7	-19	8	nt
COc1ccc(N(Cc2ccccc2)S(=O)(=O)c2cccc(C(=O)Nc3ncccc3C)c2)cc1	2	9	22*	-9	-7	-0.12
Cn1c(SCC(=O)c2cc(Cl)c(Cl)s2)nnc1-c1ccco1	4	19	32*	nt	nt	-0.2
CNC(=S)Nc1cccc(C(=O)OC)c1	-4	nt	41*	nt	nt	-0.03	Sypro dye melt=-28
SMILES	LANA-H2B inh	C-LANA FP	Keap1 Nrf2 FP	Cardiac RTF inh	RTF Ca sens act	Keap1 TSA	others
Nc1cccc2cc(S(=O)(=O)O)ccc12	nt	73*	15*	6	-11	0.24
CCNc1ccc2noc3c2c1C(=O)c1ccccc1-3	28*	65*	21*	i	+	0.83*
CCOC(=O)CC1C(=O)NCCN1c1nc2ccc(C)cn2c(=O)c1/C=C1\SC(=S)N(C(C)CC)C1=O (stereo not given)	-28	nt	nt	nt	nt	nt
CC(Oc1ccc(Br)cc1)C(=O)Nn1c(=S)[nH]c2ncccc2c1=O (stereo not given)	3	nt	nt	nt	nt	nt
CN(C)CCN(C)Cc1c2ccccc2c(CN(C)CCN(C)C)c2ccccc12	7	28	19*	-29	26	-0.15	Sypro dye melt=-22
CCOc1ccc(Cc2nnc(SCC(=O)Nc3c(C)cccc3C)[nH]c2=O)cc1	1	0	-3	-9	-6	nt
c1ccc(-c2nnc(CN3CCC4(CC3)OCCO4)o2)cc1	-1	-2	3	-4	-2	nt
CS(=O)(=O)Nc1ccccc1Oc1ccccc1	3	1	-1	-13	-4	nt
CC(NC(=O)c1c(Cl)cnn1C)C1CCCO1 (stereo not given)	0	1	-4	-7	1	nt
CCN(C(=O)COC(=O)CNS(=O)(=O)c1ccccc1)c1ccccc1	-1	0	2	-9	-4	nt
O=C(NC1CCCCCC1)C1CCN(S(=O)(=O)c2ccc(F)cc2)CC1	0	1	-2	-1	2	nt
Cc1cc(C)c2c(SC(C)C)nc(N)nc2n1	6	14	23*	-61	47*	-0.18
CCCCn1c(=O)[nH]c2nc3cc(N)ccc3nc2c1=O	85*	84	50*	i	767*	-0.04	Sypro dye melt=-28
COC(=O)c1cc(N2CCN(C)CC2)nc2ccccc12	3	53	31*	-62	50*	-0.03
O=C(Nc1ccncc1)C1CC(=O)N(Cc2ccccc2)C1 (stereo not given)	nt	-1	0	6	5	nt
CCCCC(CC)C(=O)Oc1ccc(O)c(C(C)(C)C)c1 (stereo not given)	5	-1	15*	5	-1	0.05
CCOc1ccc2noc3c2c1C(=O)c1ccccc1-3	44*	52	21*	i	+	-0.03
CC(=O)C[C@@H](O)CC(=O)[C@H]1OC(=O)[C@H](C)C/C=C\Cc2ccccc21	7	1	-7	-4	-3	nt
Cc1ccc(S(=O)(=O)NCC(=O)OCC(=O)Nc2ccc3c(c2)OCCO3)cc1	19*	27	32*	-19	7	-0.16	Sypro dye melt=-22
CN1C(=O)c2cccc3c(S(N)(=O)=O)ccc1c23	4	19	29*	-2	5	-0.09

High-throughput results (PubChem)
